{"source": "PubChem BioAssay (EPA / NIEHS)", "note": "Values joined by “and” are separate entries in the source; they are usually repeats but may differ in a detail not shown here. Equal entries are not always repeated. The source holds several records for some structures; these can differ, active in one and inactive in another. Active and inactive are the calls of the source. The calls were made as follows: active = hit-call score of the fitted dose curve at least 0.9, where 1 is the maximum; inactive = score below 0.9.", "data": [{"read-out": "Pyruvate Dehydrogenase Kinase 4 (PDK4), PDK4 (gene 5166)", "assay": "LTEA_HepaRG_PDK4: Life Technologies and Expression Analysis (LTEA) Assay for Pyruvate Dehydrogenase Kinase 4 (PDK4) using HepaRG (AID 2283525)", "conditions": "mRNA level, 48 h; actives raise or lower the signal", "in_short": "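Eight-point, half-log concentration series (max 100 uM, 0.5% DMSO) applied to differentiated HepaRG cells for 48 h in duplicate. Endpoint: PDK4 mRNA induction or repression by qRT-PCR against DMSO baseline.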", "values": [{"compound": "CC1(c2ccc(Oc3ccccc3)cc2)OC(=O)N(Nc2ccccc2)C1=O", "note": "(stereo not given)", "AC50": "32.1 µM (active)"}, {"compound": "CC(C)N(C(=O)COc1nnc(C(F)(F)F)s1)c1ccc(F)cc1", "outcome": "inactive"}, {"compound": "O=S(=O)(O)C(F)(F)C(F)(F)C(F)(F)C(F)(F)C(F)(F)C(F)(F)C(F)(F)C(F)(F)F", "AC50": "27 µM (active) [middle of 4 runs]"}, {"compound": "CCOCN(C(=O)CCl)c1c(C)cccc1CC", "AC50": "50 µM (active)"}, {"compound": "CC(C)(C)C(O)C(Oc1ccc(Cl)cc1)n1cncn1", "note": "(stereo not given)", "outcome": "inactive"}, {"compound": "Oc1ccc(Cl)cc1Cc1ccccc1", "AC50": "76.8 µM (active) and 83.6 µM (active)", "outcome": "inactive"}, {"compound": "CCN(CC)C(=O)SCc1ccc(Cl)cc1", "outcome": "inactive"}, {"compound": "CCC(C)(C)C(=O)OC1=C(c2ccc(Cl)cc2Cl)C(=O)OC12CCCCC2", "outcome": "inactive"}, {"compound": "O=S1OCC2C(CO1)C1(Cl)C(Cl)=C(Cl)C2(Cl)C1(Cl)Cl", "note": "(stereo not given)", "outcome": "inactive"}, {"compound": "CNC(=O)Oc1ccccc1OC(C)C", "outcome": "inactive"}, {"compound": "Oc1cc(Cl)ccc1Oc1ccc(Cl)cc1Cl", "AC50": "82 µM (active) and 88.4 µM (active)", "outcome": "inactive"}, {"compound": "CC1(C)C(C=C(Cl)Cl)C1C(=O)OC(C#N)c1ccc(F)c(Oc2ccccc2)c1", "note": "(stereo not given)", "AC50": "50 µM (active)"}, {"compound": "CCC(C)Nc1c([N+](=O)[O-])cc(C(C)(C)C)cc1[N+](=O)[O-]", "note": "(stereo not given)", "outcome": "inactive"}, {"compound": "COP(=S)(OC)Oc1ccc(SC)c(C)c1", "outcome": "inactive"}, {"compound": "CCOC1Oc2ccc(OS(C)(=O)=O)cc2C1(C)C", "note": "(stereo not given)", "AC50": "85.7 µM (active)"}, {"compound": "N#Cc1c(Cl)c(Cl)c(Cl)c(C#N)c1Cl", "AC50": "75.6 µM (active)"}, {"compound": "O=[N+]([O-])/N=C1\\NCCN1Cc1ccc(Cl)nc1", "AC50": "34.4 µM (active)"}, {"compound": "C[C@H]1[C@H](c2ccc(Cl)cc2)SC(=O)N1C(=O)NC1CCCCC1", "outcome": "inactive"}, {"compound": "CN1CSC(=S)N(C)C1", "outcome": "inactive"}, {"compound": "COP(=S)(OC)Oc1ccc([N+](=O)[O-])cc1", "outcome": "inactive"}, {"compound": "O=C1c2ccccc2C(=O)N1SC(Cl)(Cl)Cl", "outcome": "inactive"}, {"compound": "C#CCN1C(=O)COc2cc(F)c(N3C(=O)C4=C(CCCC4)C3=O)cc21", "outcome": "inactive"}]}, {"read-out": "NAD(P)H dehydrogenase [quinone] 1 (NQO1), NQO1 (gene 1728)", "assay": "LTEA_HepaRG_NQO1: Life Technologies and Expression Analysis (LTEA) Assay for NAD(P)H dehydrogenase [quinone] 1 (NQO1) using HepaRG (AID 2283526)", "conditions": "mRNA level, 48 h; actives raise or lower the signal", "in_short": "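NQO1 transcript induction or loss measured by TaqMan qRT-PCR, referenced to three housekeeping genes and fitted bidirectionally against 0.5% DMSO. HepaRG cultures exposed 48 h, duplicate, eight-point half-log series, top 100 uM.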", "values": [{"compound": "CC1(c2ccc(Oc3ccccc3)cc2)OC(=O)N(Nc2ccccc2)C1=O", "note": "(stereo not given)", "AC50": "50.2 µM (active)"}, {"compound": "CC(C)N(C(=O)COc1nnc(C(F)(F)F)s1)c1ccc(F)cc1", "outcome": "inactive"}, {"compound": "O=S(=O)(O)C(F)(F)C(F)(F)C(F)(F)C(F)(F)C(F)(F)C(F)(F)C(F)(F)C(F)(F)F", "outcome": "inactive"}, {"compound": "CCOCN(C(=O)CCl)c1c(C)cccc1CC", "outcome": "inactive"}, {"compound": "CC(C)(C)C(O)C(Oc1ccc(Cl)cc1)n1cncn1", "note": "(stereo not given)", "outcome": "inactive"}, {"compound": "Oc1ccc(Cl)cc1Cc1ccccc1", "outcome": "inactive"}, {"compound": "CCN(CC)C(=O)SCc1ccc(Cl)cc1", "outcome": "inactive"}, {"compound": "CCC(C)(C)C(=O)OC1=C(c2ccc(Cl)cc2Cl)C(=O)OC12CCCCC2", "outcome": "inactive"}, {"compound": "O=S1OCC2C(CO1)C1(Cl)C(Cl)=C(Cl)C2(Cl)C1(Cl)Cl", "note": "(stereo not given)", "outcome": "inactive"}, {"compound": "CNC(=O)Oc1ccccc1OC(C)C", "outcome": "inactive"}, {"compound": "Oc1cc(Cl)ccc1Oc1ccc(Cl)cc1Cl", "outcome": "inactive"}, {"compound": "CC1(C)C(C=C(Cl)Cl)C1C(=O)OC(C#N)c1ccc(F)c(Oc2ccccc2)c1", "note": "(stereo not given)", "outcome": "inactive"}, {"compound": "CCC(C)Nc1c([N+](=O)[O-])cc(C(C)(C)C)cc1[N+](=O)[O-]", "note": "(stereo not given)", "outcome": "inactive"}, {"compound": "COP(=S)(OC)Oc1ccc(SC)c(C)c1", "outcome": "inactive"}, {"compound": "CCOC1Oc2ccc(OS(C)(=O)=O)cc2C1(C)C", "note": "(stereo not given)", "outcome": "inactive"}, {"compound": "N#Cc1c(Cl)c(Cl)c(Cl)c(C#N)c1Cl", "outcome": "inactive"}, {"compound": "O=[N+]([O-])/N=C1\\NCCN1Cc1ccc(Cl)nc1", "AC50": "29.1 µM (active)"}, {"compound": "C[C@H]1[C@H](c2ccc(Cl)cc2)SC(=O)N1C(=O)NC1CCCCC1", "outcome": "inactive"}, {"compound": "CN1CSC(=S)N(C)C1", "outcome": "inactive"}, {"compound": "COP(=S)(OC)Oc1ccc([N+](=O)[O-])cc1", "outcome": "inactive"}, {"compound": "O=C1c2ccccc2C(=O)N1SC(Cl)(Cl)Cl", "outcome": "inactive"}, {"compound": "C#CCN1C(=O)COc2cc(F)c(N3C(=O)C4=C(CCCC4)C3=O)cc21", "outcome": "inactive"}]}, {"read-out": "Nuclear factor erythroid 2-related factor 2 (Homo sapiens) (UniProt Q16236)", "assay": "LTEA_HepaRG_NFE2L2: Life Technologies and Expression Analysis (LTEA) Assay for Nuclear factor erythroid 2-related factor 2 (NFE2L2) Transcription Factor using HepaRG (AID 2283527);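 as to outcome: TaqMan qRT-PCR transcript level normalised to ACTB GAPDH and POLR2A housekeeping genes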", "conditions": "mRNA level, 48 h; actives raise or lower the signal", "in_short": "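Human liver HepaRG line treated in duplicate for 48 h with an eight-point series topping at 100 uM. Gene expression of NFE2L2 by qRT-PCR, bidirectionally fitted against the vehicle control.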", "values": [{"compound": "CC1(c2ccc(Oc3ccccc3)cc2)OC(=O)N(Nc2ccccc2)C1=O", "note": "(stereo not given)", "AC50": "23 µM (active)"}, {"compound": "CC(C)N(C(=O)COc1nnc(C(F)(F)F)s1)c1ccc(F)cc1", "outcome": "inactive"}, {"compound": "O=S(=O)(O)C(F)(F)C(F)(F)C(F)(F)C(F)(F)C(F)(F)C(F)(F)C(F)(F)C(F)(F)F", "AC50": "58 µM (active)", "outcome": "inactive"}, {"compound": "CCOCN(C(=O)CCl)c1c(C)cccc1CC", "outcome": "inactive"}, {"compound": "CC(C)(C)C(O)C(Oc1ccc(Cl)cc1)n1cncn1", "note": "(stereo not given)", "AC50": "9.92 µM (active)", "outcome": "inactive"}, {"compound": "Oc1ccc(Cl)cc1Cc1ccccc1", "outcome": "inactive"}, {"compound": "CCN(CC)C(=O)SCc1ccc(Cl)cc1", "outcome": "inactive"}, {"compound": "CCC(C)(C)C(=O)OC1=C(c2ccc(Cl)cc2Cl)C(=O)OC12CCCCC2", "outcome": "inactive"}, {"compound": "O=S1OCC2C(CO1)C1(Cl)C(Cl)=C(Cl)C2(Cl)C1(Cl)Cl", "note": "(stereo not given)", "outcome": "inactive"}, {"compound": "CNC(=O)Oc1ccccc1OC(C)C", "outcome": "inactive"}, {"compound": "Oc1cc(Cl)ccc1Oc1ccc(Cl)cc1Cl", "outcome": "inactive"}, {"compound": "CC1(C)C(C=C(Cl)Cl)C1C(=O)OC(C#N)c1ccc(F)c(Oc2ccccc2)c1", "note": "(stereo not given)", "AC50": "50 µM (active)"}, {"compound": "CCC(C)Nc1c([N+](=O)[O-])cc(C(C)(C)C)cc1[N+](=O)[O-]", "note": "(stereo not given)", "outcome": "inactive"}, {"compound": "COP(=S)(OC)Oc1ccc(SC)c(C)c1", "outcome": "inactive"}, {"compound": "CCOC1Oc2ccc(OS(C)(=O)=O)cc2C1(C)C", "note": "(stereo not given)", "outcome": "inactive"}, {"compound": "N#Cc1c(Cl)c(Cl)c(Cl)c(C#N)c1Cl", "outcome": "inactive"}, {"compound": "O=[N+]([O-])/N=C1\\NCCN1Cc1ccc(Cl)nc1", "AC50": "18.9 µM (active)"}, {"compound": "C[C@H]1[C@H](c2ccc(Cl)cc2)SC(=O)N1C(=O)NC1CCCCC1", "AC50": "73 µM (active)"}, {"compound": "CN1CSC(=S)N(C)C1", "outcome": "inactive"}, {"compound": "COP(=S)(OC)Oc1ccc([N+](=O)[O-])cc1", "outcome": "inactive"}, {"compound": "O=C1c2ccccc2C(=O)N1SC(Cl)(Cl)Cl", "outcome": "inactive"}, {"compound": "C#CCN1C(=O)COc2cc(F)c(N3C(=O)C4=C(CCCC4)C3=O)cc21", "outcome": "inactive"}]}]}
